Assay results from PubChem BioAssay (NCATS).
Several values for one entry are separate records, joined by “and”; a condition that tells them apart may be missing. Equal values may be shown once. Inconclusive results are not listed. Where a call stands in place of a potency, no number is given. A number with no mark means an inactive call. Activity calls are given as the source filed them. The call rests on the fitted dose curve; in most records, active means well fitted curve in the direction sought with a large enough effect; inconclusive means small, poorly fitted or top-dose-only effect, or another doubt; inactive means no such curve, though single readings can be large; an effect the other way counts as inactive or inconclusive. Where a SMILES comes first, the peptide text is derived from it. Bridges are numbered along the chain shown (N, C = ends). [ ]: non-standard residue; d: D form. The star is where a group is joined. X1 = CCC(C)C(N)C1=NC(C(=O)*)CS1; dOrn = NCCC[C@@H](N)C(=O)O

Columns and labels:
[1] = biological target: Cytochrome P450 3A7 (Homo sapiens) (UniProt P24462); experiment: Cytochrome P450 family 3 subfamily A member 7 (CYP3A7) small molecule antagonists: luciferase biochemical qHTS assay (AID 1963596); further: nearly all actives have a fitted effect of over 40% in size
Chain of Cytochrome P450 3A7 (Homo sapiens) (P24462 whole entry, looked up): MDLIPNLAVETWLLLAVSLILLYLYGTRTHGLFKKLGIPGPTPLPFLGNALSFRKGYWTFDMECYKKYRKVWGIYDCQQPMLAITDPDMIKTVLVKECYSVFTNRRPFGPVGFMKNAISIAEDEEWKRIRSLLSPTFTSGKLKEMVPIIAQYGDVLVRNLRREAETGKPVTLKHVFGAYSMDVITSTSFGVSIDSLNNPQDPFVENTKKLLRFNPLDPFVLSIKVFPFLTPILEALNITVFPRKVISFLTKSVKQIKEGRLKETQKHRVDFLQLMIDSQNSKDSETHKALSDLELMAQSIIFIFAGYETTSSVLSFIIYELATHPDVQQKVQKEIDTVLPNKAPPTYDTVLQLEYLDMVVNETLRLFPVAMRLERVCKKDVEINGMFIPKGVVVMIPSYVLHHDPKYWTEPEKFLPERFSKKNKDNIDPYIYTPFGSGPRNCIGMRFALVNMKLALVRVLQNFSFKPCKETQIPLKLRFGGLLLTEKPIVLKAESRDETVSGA
Summary of the method: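 Enzyme-substrate mix + cpd (DMSO), 10 min RT; + NADPH regen system, 1 h RT; + luciferin detection reagent, 20 min RT; luminescence read. Proluciferin substrate, P450-Glo format, 1536-well qHTS.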

[2] = Viability qHTS for spleen associated tyrosine kinase inhibitor (SYKi) naive MV4-11 cells (AID 1963823); further: nearly all actives have a fitted effect of over 40% in size; further: potency means the concentration at half of the fitted maximal effect
Summary of the method: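 Luminescence from CellTiter-Glo, developed 10 min at room temperature, gave viability of MV4-11 cells never exposed to SYK inhibitor. Cells (500/well) had been incubated with compounds for 72 hr under standard culture conditions.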

[3] = Viability qHTS for spleen associated tyrosine kinase inhibitor (SYKi) drug resistant MV4-11 cells (AID 1963824); further: nearly all actives have a fitted effect of over 35% in size; further: potency means the concentration at half of the fitted maximal effect
Summary of the method: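 SYK inhibitor-resistant MV4-11 AML cells, 500 per well, added to predispensed compounds and incubated 72 hr at 37 C, 5% CO2. Viability measured by CellTiter-Glo luminescence after 10 min at room temperature.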

[4] = Cellular viability qHTS for adrenocortical cancer (ACC) cell line SW-13 (AID 1963989); conditions: SW-13 ACC cells viability, CellTiter-Glo, 48 h; activity (max response): stronger effect = lower value;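 further: cells grown in serum-free medium with ITS supplement; nearly all actives have a fitted effect of over 65% in size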
Summary of the method: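 Viability was read as CellTiter-Glo luminescence after 48 h compound treatment (up to 46 uM final) of SW-13 cells grown serum-free; titration curves were fit with a four-parameter logistic model to give IC50 and efficacy.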

[5] = Cellular viability qHTS for adrenocortical cancer (ACC) cell line NCI-H295R (AID 1963990); further: nearly all actives have a fitted effect of over 60% in size
Summary of the method: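 CellTiter-Glo ATP luminescence, read 48 h after compound addition, measured viability of NCI-H295R adrenocortical cells grown serum-free with ITS. Final concentrations spanned up to 46 uM. Data normalized to DMSO and doxorubicin, fitted for IC50 and maximal response.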

Row | SMILES | Potency [1] | Potency [2] | Potency [3] | activity (max response) [4] | Potency [5] | activity change, negative = inhibition [1] | viability (% of control) [2] | viability, % of control [3] | activity change, negative = viability loss [5]
1 | O=C(O)C(=O)Nc1cccc(-c2nn[nH]n2)c1 | inactive | inactive | inactive | 14.5% and 11% | inactive |  |  |  | 
2 | O=C(O)[C@@H](O)[C@H](O)[C@H](O)[C@@H](O)C(=O)O | inactive | inactive | inactive | 9.05% |  |  |  |  | 
3 | FC1(F)C(F)(F)C(F)(F)C2(F)C(F)(F)C(F)(F)C(F)(F)C(F)(F)C2(F)C1(F)F (stereo not given) | inactive | inactive | inactive | 5.48% |  |  |  |  | 
4 | CC1(C)S[C@@H]2[C@H](NC(=O)C(C(=O)O)c3ccccc3)C(=O)N2[C@H]1C(=O)O (stereo not given in full) | inactive | inactive | inactive | 3.14% |  |  |  |  | 
5 | O=C(O)c1ccc(S(=O)(=O)N(Cl)Cl)cc1 | inactive | inactive | inactive | 9.06% | inactive |  |  |  | 
6 | FC(F)(F)C(F)(F)C(F)(F)C(F)(F)C(F)(F)C(F)(F)C(F)(F)C(F)(F)Br | inactive | inactive | inactive | 7.96% |  |  |  |  | 
7 | CC(C)(C)c1nnc(NS(=O)(=O)c2ccccc2)s1 | inactive | inactive | inactive | 4.7% | inactive |  |  |  | 
8 | CNC[C@H](O)c1cccc(O)c1 | inactive | 531 nM (active) | inactive | 10.6% and -8.09% | inactive |  |  |  | 
9 | CCC(C)C(N)C1=NC(C(=O)N[C@@H](CC(C)C)C(=O)N[C@H](CCC(=O)O)C(=O)N[C@H](C(=O)N[C@H]2CCCCNC(=O)[C@H](CC(N)=O)NC(=O)[C@@H](CC(=O)O)NC(=O)[C@H](Cc3cnc[nH]3)NC(=O)[C@@H](Cc3ccccc3)NC(=O)[C@H]([C@@H](C)CC)NC(=O)[C@@H](CCCN)NC2=O)[C@@H](C)CC)CS1 (stereo not given in full) (X1-L[dE]IK[dOrn]I[dF]H[dD]N; lactam 4-C) | inactive | inactive | inactive | -8.42% | inactive |  |  |  | 
10 | C[C@@H]1CC[C@@]2(OC1)O[C@H]1C[C@H]3[C@@H]4CC[C@H]5C[C@@H](O)CC[C@]5(C)[C@H]4CC(=O)[C@]3(C)[C@H]1[C@@H]2C |  |  |  | 5.1% |  | -8.63% [at 4.83 µM] | 83.6% [at 4.97 µM] | 73.5% [at 4.97 µM] | -14.3% [at 3.81 µM]
11 | CC(C)(C)C(=O)OCOC(=O)C1N2C(=O)CC2S(=O)(=O)C1(C)C (stereo not given) | inactive | inactive | inactive | 14.5% |  |  |  |  | 
12 | O=C(Oc1ccccc1C(=O)O)c1ccccc1O | inactive | inactive | inactive | -2.11% | inactive |  |  |  | 
13 | CC(C)NNC(=O)c1ccncc1 | inactive | inactive | inactive | 1.43% | inactive |  |  |  | 
14 | O=C1NCC2(CCN(CCc3ccccc3)CC2)O1 | inactive | inactive | inactive | 4.78% |  |  |  |  | 
15 | CCOC(=O)c1ccccc1O | inactive | inactive | inactive | -1.17% | inactive |  |  |  | 
16 | C=CCNC(N)=S | inactive | inactive | inactive | 13% | inactive |  |  |  | 
17 | CN(C)CC/C=C1/c2ccccc2COc2ccc(CC(=O)O)cc21 | inactive | inactive | inactive | 1.77% and 7.73% | inactive |  |  |  | 
18 | CCN1CCc2nc(N)oc2CC1 | inactive | inactive | inactive | 7.47% |  |  |  |  | 
19 | NC(N)=NCCC[C@H](N)C(=O)O |  |  |  | -3.82% |  | 2.52% [at 4.83 µM] | 90.4% [at 4.97 µM] | 98.3% [at 4.97 µM] | -23.9% [at 3.81 µM]
20 | C[N+](C)(C)CCCCCC[N+](C)(C)C | inactive | inactive | inactive | 10.1% |  |  |  |  | 
21 | NC/C=C/C(=O)O | inactive | inactive | inactive | 8.43% | inactive |  |  |  | 
22 | CC(NC(CCc1ccccc1)C(=O)O)C(=O)N1C(=O)N(C)CC1C(=O)O (stereo not given) | inactive | inactive | inactive | 6.3% | inactive |  |  |  | 
23 | CN1CC(=O)N/C1=N/C(=O)Nc1cccc(Cl)c1 | inactive | inactive | inactive | 2.23% |  |  |  |  | 
24 | O=[N+]([O-])c1cncn1CCN1CCOCC1 | inactive | inactive | inactive | 13.4% and -13.9% | inactive |  |  |  | 
25 | O=c1[nH]c([C@@H]2CCCN2)nc2c1oc1ccc(Cl)cc12 | inactive | 8.2 µM (active) and 16.6 µM (active) | 16.4 µM (active) | -13.8% |  |  |  |  | 
26 | CCOC(=O)C(O)c1ccccc1 (stereo not given) | inactive | inactive | inactive | 4.7% | inactive |  |  |  | 
